“And” between values parts separate entries of the source, which are not always exact repeats. Identical values can stand only once. Inconclusive results are not listed. A number with no mark means an inactive call. The source made the active and inactive calls. Calls come from the whole dose curve; as a rule, active = well fitted curve in the direction sought with a large enough effect; inconclusive = small, poorly fitted or top-dose-only effect, or another doubt; inactive = no such curve, though single readings can be large; an effect the other way counts as inactive or inconclusive.

The nature of experiment [1]: Quantitative highthroughput screen to assess conditional lethalithy of NOMO1 cells grown in RPMI1640 with untreated serum (RPMI+s) (AID 1963876).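 For viability: 100% = DMSO wells and 0% = empty wells without cells.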 Note: nearly all actives have a fitted effect of over 35% in size. Note: potency is the fitted concentration of half-maximal effect. In outline:
(§1)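 Each medium arm—HPLM with 10% dialyzed FBS, or RPMI1640 with 5 mM glucose and 10% untreated or dialyzed FBS—was screened against an 11-point, 3-fold compound titration for 48 h at 37 °C, with CellTiter-Glo luminescence as endpoint.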

Experiment [2] in a line: Quantitative highthroughput screen to assess conditional lethalithy of NOMO1 cells grown in Human Plasma-Like Medium with dialyzed fetal bovine serum (HPLM+ds) (AID 1963878).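 For viability: 100% = DMSO wells and 0% = empty wells on each plate.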 Note: nearly all actives have a fitted effect of over 35% in size. Note: potency is the fitted concentration of half-maximal effect. In outline:
as §1

A short description of experiment [3]: Cellular viability qHTS for adrenocortical cancer (ACC) cell line NCI-H295R (AID 1963990). Note: nearly all actives have a fitted effect of over 60% in size. Note: potency is the fitted concentration of half-maximal effect. In outline:
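CellTiter-Glo ATP luminescence, read 48 h after compound addition, measured viability of NCI-H295R adrenocortical cells grown serum-free with ITS. Final concentrations spanned up to 46 uM. Data normalized to DMSO and doxorubicin, fitted for IC50 and maximal response.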
Background: Quantitative high-throughput screening tests each substance at several concentrations.

A short description of experiment [4]: Quantitative highthroughput screen to assess conditional lethalithy of P12 Ichikawa cells grown in Human Plasma-Like Medium with dialyzed fetal bovine serum (HPLM+ds) (AID 1963879). For viability: series mostly up to about 46 µM. Note: nearly all actives have a fitted effect of over 35% in size. Note: potency is the fitted concentration of half-maximal effect. Conditions: Potency: viability. In outline: as §1
A short description of experiment [5]: Quantitative highthroughput screen to assess conditional lethalithy of P12 Ichikawa cells grown in RPMI1640 with untreated serum (RPMI+s) (AID 1963881).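 For viability: series mostly up to about 46 µM; 100% = DMSO wells and 0% = empty wells without cells.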 Note: nearly all actives have a fitted effect of over 35% in size. Note: potency is the fitted concentration of half-maximal effect. To be noted: Potency: viability. The gist of the method: as §1
The nature of experiment [6]: Quantitative highthroughput screen to assess conditional lethalithy of SEM cells grown in RPMI1640 with unreated serum (RPMI+s) (AID 1963883).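 For viability: 100% = DMSO wells and 0% = empty wells without cells.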 Note: nearly all actives have a fitted effect of over 35% in size. Note: potency is the fitted concentration of half-maximal effect. The gist of the method: as §1
The nature of experiment [7]: Quantitative highthroughput screen to assess conditional lethalithy of P12 Ichikawa cells grown in RPMI1640 with dialyzed fetal bovine serum (RPMI+ds) (AID 1963880).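 For viability: 100% = DMSO wells and 0% = empty wells on each plate.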 Note: nearly all actives have a fitted effect of over 35% in size. Note: potency is the fitted concentration of half-maximal effect. Conditions: Potency: P12-Ichikawa viability. The gist of the method: as §1
Experiment [8] in a line: Quantitative highthroughput screen to assess conditional lethalithy of SEM cells grown in Human Plasma-Like Medium with dialyzed fetal bovine serum (HPLM+ds) (AID 1963882). For viability: series mostly up to about 46 µM. Note: nearly all actives have a fitted effect of over 35% in size. Note: potency is the fitted concentration of half-maximal effect. In outline:
as §1

Experiment [9] in a line: Quantitative highthroughput screen to assess conditional lethalithy of SEM cells grown in RPMI1640 with dialyzed fetal bovine serum (RPMI+ds) (AID 1963884).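 For viability: series mostly up to about 46 µM; 100% = DMSO control wells and 0% = empty wells without cells.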 Note: nearly all actives have a fitted effect of over 35% in size. Note: potency is the fitted concentration of half-maximal effect. The gist of the method:
as §1

The nature of experiment [10]: Cellular viability qHTS for adrenocortical cancer (ACC) cell line SW-13 (AID 1963989).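 Note: cells grown in serum-free medium with ITS supplement; % is set by controls: 0 for no effect and ±100 for the full control effect; nearly all actives have a fitted effect of over 65% in size.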 To be noted: SW-13 ACC cells viability, CellTiter-Glo, 48 h; activity (max response): active compounds read low. The gist of the method:
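Viability was read as CellTiter-Glo luminescence after 48 h compound treatment (up to 46 uM final) of SW-13 cells grown serum-free; titration curves were fit with a four-parameter logistic model to give IC50 and efficacy.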

Turning to `Cn1c2cc(S(C)=O)sc2c2cnn(Cc3cccc(N)c3)c(=O)c21` (stereo unspecified), the Potency result in experiment [1], in experiment [2] and in [3] was “inactive” in each case.

On to `O=C1NC(=O)[C@@H](c2cn3c4c(cccc24)CCC3)[C@H]1c1c[nH]c2ccccc12`, for which the Potency in [1] was 1.87 µM (active); in [4] it was 1.48 µM (active); in experiment [5] it was 1.32 µM (active); in experiment [6], 0.59 µM (active).

With `Cc1ccc(O)c(C(CCN(C(C)C)C(C)C)c2ccccc2)c1` (stereo unspecified), the Potency entry in [1], in [4], in experiment [7], in [5], in experiment [8] and in experiment [6] was “inactive” throughout. The Potency result in [9] and in experiment [3] was “inactive” each time.

For `CC1(C)OC2=C(C(=O)c3ccccc3C2=O)[C@H](NCc2ccccc2)[C@H]1O`, the Potency in [1] was 4.18 µM (active); in [4] it was 14.8 µM (active); in [7], 16.6 µM (active); in [5], 8.33 µM (active); in [8], 11.8 µM (active); in experiment [6], 7.43 µM (active). The Potency in experiment [9] is 16.6 µM (active).

As to `FC(F)(F)c1ccc(C=Cc2nc(COc3ccc(CCCCn4ccnn4)cc3)co2)cc1`, the Potency in experiment [1] was 2.35 µM (active); in [4], 0.935 µM (active); in experiment [9], 0.0093 µM (active). Besides, the Potency entry in [8] is “inactive”.

Take `Cc1cnc(Nc2ccc(F)cc2Cl)nc1-c1c[nH]c(C(=O)N[C@H](CO)c2cccc(Cl)c2)c1`: the figures for the Potency in experiment [1], in experiment [2] and in experiment [3] were 1.05 µM (active), 1.66 µM (active) and 14.1 µM (active), respectively.

Consider `O=C(CCc1ccc(O)cc1)c1c(O)cc(O)cc1O[C@@H]1O[C@H](CO)[C@H](O)[C@H](O)[C@H]1O`, for which the Potency result in experiment [1], in experiment [4], in experiment [7], in [5], in experiment [8] and in experiment [6] was “inactive” in each case.

For the compound `COc1ccc(C(=O)CC2(O)C(=O)Nc3c(Cl)ccc(Cl)c32)cc1` (stereo unspecified), the Potency in experiment [1] was 9.35 µM (active); in experiment [4], 4.18 µM (active); in experiment [5] it was 4.69 µM (active); in experiment [8], 4.18 µM (active); in [9] it was 4.18 µM (active). Also, in experiment [10], the activity (max response) was -14.9%. The Potency entry in [3] was “inactive”.

Consider `CN1C(C(=O)Nc2ccccn2)=C(O)c2ccccc2S1(=O)=O`, for which the Potency was 11.8 µM (active) in [1], 11.8 µM (active) in experiment [4], 16.6 µM (active) in experiment [7] and 14.8 µM (active) in experiment [5]. Besides, the activity (max response) in experiment [10] is -11.3% and -19.8%. Also, the Potency result in experiment [3] was “inactive”.

With `O=C(O)CCC1CCC(c2cc(F)ccc2F)(S(=O)(=O)c2ccc(Cl)cc2)CC1` (stereo unspecified), the Potency in [1] is 1.48 µM (active); in [4], 8.33 µM (active); in experiment [7], 14.8 µM (active); in experiment [5] it was 9.35 µM (active). The Potency result in [8] and in [9] was “inactive” each time. The activity (max response) in [10] is -1.6%.

Turning to `C[C@H]1O[C@@H](n2cc(F)c(=O)[nH]c2=O)[C@H](O)[C@H]1O`, the Potency result in experiment [1], in [4], in experiment [7] and in [5] was “inactive” throughout.

In the case of `COC1CCC(C(=O)c2ccc3nc4c(cc3c2)CCCO4)CC1` (stereo unspecified), the Potency result in [1], in [4], in experiment [5] and in [8] was “inactive” in each case. The Potency in experiment [9] is 3.32 µM (active). Further, the activity (max response) in [10] was 3.89%.

With `COC(=O)[C@@H]1[C@H]2C[C@@H]3c4[nH]c5ccccc5c4CCN3C[C@@H]2CC[C@@H]1O`, the Potency in experiment [1] was 0.526 µM (active); in [4] it was 2.96 µM (active); in experiment [7], 5.26 µM (active); in experiment [5], 3.32 µM (active). Moreover, the Potency result in [8], in [6] and in experiment [9] was “inactive” in each case.

Regarding `CC(C)(C)NC(=O)[C@H]1CC[C@H]2[C@@H]3CC[C@H]4NC(=O)C=C[C@]4(C)[C@H]3CC[C@]12C`, the Potency in [1] is 2.35 µM (active); in experiment [4], 10.5 µM (active); in [5] it was 11.8 µM (active). Moreover, the Potency result in experiment [8], in [6] and in [9] was “inactive” in each case. Further, the activity (max response) in experiment [10] is -6.83% and 2.59%.

Turning to `COC(=O)[C@H](c1ccccc1Cl)N1CCc2sccc2C1`, the Potency in experiment [1] was 1.05 µM (active); in [4], 8.33 µM (active); in [7] it was 11.8 µM (active); in [5], 9.35 µM (active). In addition, the Potency result in experiment [8], in experiment [6], in [9] and in experiment [3] was “inactive” in each case. Further, the activity (max response) in [10] is -22.7%.

For the compound `CC(=O)O[C@]1(C(C)=O)CC[C@H]2[C@@H]3C=C(Cl)C4=CC(=O)[C@@H]5C[C@H]5[C@]4(C)[C@@H]3CC[C@@]21C`, the Potency was 0.59 µM (active) in experiment [1], 2.96 µM (active) in experiment [4], 2.35 µM (active) in experiment [7] and 2.96 µM (active) in [5]. Further, the Potency result in experiment [6] and in experiment [9] was “inactive” throughout.

Take `NC1=N[C@@]2(c3cc(NC(=O)c4ccc(F)cn4)ccc3F)COC[C@@H]2CS1`: the Potency was 0.372 µM (active) in experiment [1]; 1.87 µM (active) in experiment [4]; 3.32 µM (active) in experiment [7]; 1.66 µM (active) in experiment [5]; 11.8 µM (active) in experiment [6]. Also, the Potency result in [9] was “inactive”.

For `CC(C)(C)[C@H](NC(=O)c1ccc(N)c(Cl)c1)C(=O)N1CCC[C@@H]1C(=O)N[C@H](C#N)CC(=O)O`, the Potency in [1] was 0.105 µM (active); in experiment [4], 0.372 µM (active); in [7] it was 1.05 µM (active); in [5] it was 0.418 µM (active). Besides, the results for the viability in experiment [8], in experiment [6] and in experiment [9] were 112% [at 3.51 µM], 92.8% [at 3.51 µM] and 105% [at 3.51 µM], respectively.

As for `CNC(=O)c1ccccc1Sc1ccc2c(C=Cc3ccccn3)n[nH]c2c1`, the Potency is 2.35 µM (active) in experiment [1], 4.18 µM (active) in [2], 5.26 µM (active) in experiment [6] and 4.69 µM (active) in experiment [9].

In general, viability refers to a read-out of living cells in per cent, often relative to untreated cells.

Source of the values: PubChem BioAssay (NCATS).
